Reference: PubChem BioAssay (NCATS)
Values joined by “and” are separate entries in the source; they are usually repeats but may differ in a detail not shown here. Equal values may be shown once. Records with an inconclusive call do not appear. Where a call stands in place of a potency, no number is given. Some compounds were tested as several samples or in several runs, with calls that do not always agree. Active and inactive are the calls of the source. Calls come from the whole dose curve; as a rule, active = well fitted inhibition curve with a large enough effect; inconclusive = small, poorly fitted or top-dose-only effect; inactive = no such curve, though single readings can be large or run the other way.

Assay: Confirmatory qHTS for small molecule stabilizers of the endoplasmic reticulum resident proteome: Secreted ER Calcium Modulated Protein (SERCaMP) assay (AID 1508628); note: nearly all actives have a fitted effect of over 40% in size
Conditions: SERCaMP secreted luciferase ER calcium/proteostasis reporter; series mostly up to 76.3 µM
Description: Assay Provider: Brandon K. Harvey Ph.D.
National Institute on Drug Abuse, National Institutes of Health, Baltimore, MD
Endoplasmic reticulum (ER) dysregulation is associated with human pathologies including neurodegenerative, cardiovascular, muscular, and diabetic conditions. Maintenance of ER calcium is critical for functions of the ER and its depletion can lead to loss of ER resident proteins, in a process termed exodosis. Therapeutic compounds capable of attenuating the redistribution of ER proteins under pathological conditions may slow or stop disease progression. To identify such compounds, we performed a quantitative high-throughput screen (qHTS) using the SERCaMP assay, which monitors secretion of ER resident proteins triggered by calcium depletion.
SERCaMP was initially developed as a reporter of ER calcium homeostasis using a Gaussia luciferase with a modified signal peptide and carboxy-terminus (GLuc-SERCaMP), modifications that confer secretion of the reporter in response to ER calcium depletion (Henderson et al., 2014). The assay was used to screen 9,501 compounds, including a collection of drugs approved by the FDA (US), EMA (EU), NHI (Japan), and HC (Canada) regulatory agencies (Huang et al., 2011). Since the SERCaMP reporter reflects the exodosis phenomenon (Trychta et al., 2018a), compounds identified in the screen have the potential to prevent exodosis by different mechanisms such as stabilizing ER calcium or augmenting ERS retrieval.
1. Henderson, M.J., Wires, E.S., Trychta, K.A., Richie, C.T., and Harvey, B.K. (2014). SERCaMP: a carboxy-terminal protein modification that enables monitoring of ER calcium homeostasis. Mol Biol Cell 25, 2828-2839.
2. Huang, R., Southall, N., Wang, Y., Yasgar, A., Shinn, P., Jadhav, A., Nguyen, D.T., and Austin, C.P. (2011). The NCGC pharmaceutical collection: a comprehensive resource of clinically approved drugs enabling repurposing and chemical genomics. Sci Transl Med 3, 80ps16.
3. Trychta, K.A., Back, S., Henderson, M.J., and Harvey, B.K. (2018a). KDEL Receptors Are Differentially Regulated to Maintain the ER Proteome under Calcium Deficiency. Cell Rep 25, 1829-1840 e1826.
SEQUENCE No. (1, 2, 3, etc.); […] (e.g., Cells, Incubation, Reagent, etc.); VALUE and DESCRIPTION.
1; Reagent; 5 uL; 1000 SH-SY5Y cells per wells
3; Compound; 23 nL; Control inhibitor / compound library
5; Reagent; 100 nM; Thapsigargin
7; Reagent; 1 uL; 0.5x coelenterazine
8; Detection; Luminescence; ViewLux imaging system
NOTES (numbers refer to sequence above)
1; SH-SY5Y human neuroblastoma cells stably expressing GLuc-SERCaMP (SH-SY5Y-GLuc-ASARTDL) cells were seeded in 1,536 well white tissue culture treated plates (Corning, Cat# 7464) in DMEM-high glucose-sodium pyruvate (ThermoFisher Scientific, Cat #10569) supplemented with 10% bovine growth serum (Hyclone), 10 U/ml penicillin (Gibco), 10 ug/ml streptomycin (Gibco), and 20 mM HEPES.
2; Assay plates were incubated for 5 hour at 37C in a humidified incubator containing 5% CO2.
3; qHTS libraries (23 nl, final concentrations of 1.53 uM, 7.67 uM, 38.3 uM) or controls (neutral control: DMSO, positive control: dantrolene) were added using a Kalypsis pin-tool Robotic System equipped with 1536 pinheads.
4; Cells were then incubated for 16 hours at 37C, 5% CO2.
5; Thapsigargin was added at 100 nM to deplete ER calcium stores.
6; Cells were incubated for 4 hour (37 °C, 5% CO2)
7; Gaussia luciferase in the medium was measured by adding 1 ul of 0.5x coelenterazine (final concentration 0.07x) prepared in Gaussia Luciferase Glow Assay Buffer (Pierce), without addition of the Cell Lysis Buffer Reagent.
8; Luminescence was measured using a ViewLux […] CCD imaging system (Perkin Elmer) equipped with clear filters. […] The same controls were also used for the calculation of the Z' factor, a measure of assay quality control, as previously described (Zhang et al., 1999). […]
Potency is the fitted concentration of half-maximal effect.

Compound | Potency
CCCN(CC1CC1)c1nc(C)nc(Nc2c(Cl)cc(Cl)cc2Cl)c1Cl | inactive
O=C(O)Cc1ccc2c(c1)C(=O)c1ccccc1CO2 | inactive
NC(=S)c1ccc[n+]([C@@H]2O[C@@H](COP(=O)([O-])OP(=O)(O)OC[C@H]3O[C@@H](n4cnc5c(N)ncnc54)[C@H](OP(=O)(O)O)[C@@H]3O)C(O)C2O)c1 (some centres not stated) | inactive
COc1ccc(/C=C/C(=O)Nc2ccccc2C(=O)O)cc1OC | 39.8 µM (active)
N.N.N.N.N.N.N.N.N.N.N.N.N.N.O.O.[Ru+4].[Ru+5].[Ru+5] | 7.08 µM (active)
CN(C)c1ccc(N=NS(=O)(=O)O)cc1 | inactive
N#C/C(=C\c1c[nH]c2ccccc12)C(=O)c1ccc(O)c(O)c1 | 12.6 µM (active)
Oc1ccccc1O | 7.08 µM (active)
C[N+]1(C)C2CC(OC(=O)[C@H](CO)c3ccccc3)CC1C1OC12 (some centres not stated) | inactive
Cc1c(C(=O)O)c(O)cc2c1C(=O)c1c(O)c([C@@H]3O[C@H](CO)[C@@H](O)[C@H](O)[C@H]3O)c(O)c(O)c1C2=O | 44.7 µM (active)
Cn1cc(C2=C(c3ccc(Cl)cc3Cl)C(=O)NC2=O)c2ccccc21 | 39.8 µM (active)
Oc1cc2c(cc1O)CN(C(=S)NCCc1ccc(Cl)cc1)CCC2 | 15.8 µM (active)
C=C[C@H]1CN2CC[C@@H]1C[C@@H]2[C@@H](O)c1ccnc2ccc(OC)cc12 | 31.6 µM (active)
Cc1ccc(C(=O)O[C@H](C(=O)O)[C@@H](OC(=O)c2ccc(C)cc2)C(=O)O)cc1 (tested in a mixture with another compound) | inactive
Oc1cc(O)cc(/C=C/c2ccc(O)c(O)c2)c1 | inactive
O=C1CN(/N=C/c2ccc(-c3ccc([N+](=O)[O-])cc3)o2)C(=O)N1 | 11.2 µM (active)
CNCC[C@H](Oc1ccc(C(F)(F)F)cc1)c1ccccc1 | inactive
COc1cc(/C=C/C(=O)CC(=O)/C=C/c2ccc(O)c(OC)c2)ccc1O | inactive
COc1cc(NC(C)CCCN)c2ncccc2c1 (configuration not stated) | inactive
O=C(/C=C/c1ccc(O)c(O)c1)OCCc1ccccc1 | inactive and 4.47 µM (active)
CCCCCCCC/C=C\CCCCCCCC(=O)NCCO | inactive
O=C(Nc1ccccc1)c1cc([N+](=O)[O-])ccc1Cl | inactive
